# MLLE-PAM2 inh: blocks PAM2 peptide binding to the PABP1 MLLE domain. AID 588489. actives 0.36% (n = 360,000). P11940. inhibition, % at 20 µM. GST-MLLE / FITC-PAM2 fluorescence polarization; in the data active = inhibition above about 35%, passing the limit was not always enough;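 note: plate controls were DMSO wells with GST-MLLE for no effect and wells lacking GST-MLLE protein for full effect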
# eIF4H FP inh: inhibitors of RNA binding by human eIF4H | actives 0.94% (n = 290,000) | inhibition, % at 35 µM | eIF4H fluorescence polarization binding assay | Q15056;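 note: calls also rest on retests at 20 µM and on dose response follow-up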
# eIF4E 4G PPI: inhibitors of eIF4E and eIF4G interaction in translation initiation | TR-FRET eIF4E-eIF4GI(517-606) binding, 2 h | inhibition, % at 21.7 µM | actives 0.37% (n = 220,000) | AID 782;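 active = inhibition above about 30%, limit read from the data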;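 note: 0% = full FRET control wells and 100% = background wells lacking eIF4GI fragment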
# PABP polyA inh: blocks human PABP binding to poly(A) RNA. inhibition, % at 35 µM. AID 2014. actives 1% (n = 290,000). fluorescence polarization;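 note: calls also rest on retests at 20 µM and on dose response follow-up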
# PERK inh: blocks human PERK kinase | Q9NZJ5 | CHO PERK-DD fusion, SEAP luminescence translation reporter | inhibition, % at 5.6 µM | actives 0.17% (n = 220,000);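 active = inhibition above the mean inhibition of all tested compounds plus 3 SD, set separately per screening campaign, cut at about 2.9% in these data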;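 note: PERK kinase domain activated by AP20187 dimerizer at 100 nM; 0% = DMSO with dimerizer and 100% = rapamycin at 8.4 µM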
# Active calls of the source: *; i = inactive; ? = inconclusive; . = no result shown; + = active, no number. Rows were chosen to be rich in hits. Some 1.6% of all compounds tested hit in one or more screens of this group. Unless noted, the rule behind the calls is not given here.
SMILES,MLLE-PAM2 inh,eIF4H FP inh,eIF4E 4G PPI,PABP polyA inh,PERK inh
COc1ccc(C(=O)N2CCC3(CC2)OCCO3)cc1,5.1,-4.0,.,15.0,.
COc1ccc(N2C(=O)NC(=O)/C(=C\c3ccc([N+](=O)[O-])s3)C2=O)cc1,4.8,46.2,4.9,1.5,-0.4
CC(C)[N+](C)(CCC(C(N)=O)(c1ccccc1)c1ccccc1)C(C)C,-27.9,11.6*,5.8,66.3,2.2
O=c1cc(C(F)(F)F)c2cc3c4c(c2o1)CCCN4CCC3,i,?,-1.1,125.4*,-0.4
Cc1ccc2[nH]c3c(c2c1)CN(C(=O)CN1C[C@H]2C[C@@H](C1)c1cccc(=O)n1C2)CC3,15.8,69.3,.,35.4*,.
Cc1ccc(/C=C2\C(=O)NC(=S)N(c3ccccc3F)C2=O)s1,10.1,10.2,20.1,2.1,1.1
CN(C)P(=O)(CCl)Nc1ccccc1 (stereo unspecified),9.6,96.1*,3.0,17.7*,0.5
C/C(=N\N1CCCCCC1)c1c(O)n(C2CCCCC2)c(=O)[nH]c1=O,0.6,5.0,44.7*,-9.3,-2.3
C=CCn1c(O)c(C=Nc2ccc(N(CC)CC)cc2)c(=O)[nH]c1=O,-6.2,53.8*,-19.4,62.0*,-1.5
Nc1ccc(Sc2ccc(N)cc2)cc1,5.9,.,.,.,.
O=c1[nH]c(=S)[nH]c(O)c1N=Nc1ccc2c(c1)OCO2,-34.2,53.1*,5.7,-3.6,0.6
CCN(CC)P(=O)(NC(=O)c1cccn1C)N(CC)CC,-12.8,4.4*,-3.4,?,0.2
Cn1cc(C=C2C(=O)NC(=O)NC2=O)c2ccccc21,i,?,.,?,.
Nc1cc2nc3ccccc3nc2cc1N,97.4,90.8*,35.7*,81.1*,0.2
O=C1NC(=S)NC(=O)C1=Cc1ccc2c(c1)CCN2CCCCl,-23.1,68.4*,24.7,40.5*,1.3
CN1C(=O)C(=Cc2ccc(N3CCCCC3)o2)C(=O)N(C)C1=S,-144.7,?,-2.1,?,0.9
Cn1cccc1/C=C1/C(=O)NC(=O)N(Cc2ccc(F)cc2)C1=O,-19.7,?,6.0,22.1*,-2.0
Nc1ccncc1,-8.8,-10.6,-0.8,-1.5,1.8
O=C1NC(=O)C(=Cc2cc3c(cc2[N+](=O)[O-])OCO3)C(=O)N1,29.5,97.6*,2.2,+,1.6
O=C1NC(=O)C(CCc2ccncc2)(CCc2ccncc2)C(=O)N1Cc1ccccc1,4.0,1.1,87.4*,-3.4,-0.3
C=CCN1C(=O)NC(=O)/C(=C/c2cnc(SC)nc2)C1=O,17.9,4.3,5.0,12.4,0.6
NC(=O)OCCSc1nnc(-c2cccc(C(N)=S)c2)o1,41.3*,1.5,-0.6,-16.7,0.7
CNC(C(=O)c1ccccc1)C(OC(C)=O)c1cccc([N+](=O)[O-])c1 (stereo unspecified),12.7,-9.3,-4.5,-4.5,-0.7
C[C@]12CC[C@H]3[C@@H](CCC4=CC(=O)CC[C@@]43O)[C@@H]1CCC2=O,6.6,1.3,.,-14.2,.
O=C(CSC1c2ccccc2-c2ccccc21)N/N=C/c1ccccc1O,40.0*,6.2,0.8,3.6,0.5
SMILES,MLLE-PAM2 inh,eIF4H FP inh,eIF4E 4G PPI,PABP polyA inh,PERK inh
O=c1[nH]c(=S)[nH]c(O)c1N=Nc1ccc2c(c1)OCCO2,-62.0,?,0.8,?,0.1
O=C1NC(=O)N(Cc2ccco2)C(=O)/C1=C/c1cccn1CCOc1ccccc1Cl,-29.3,?,0.1,+,-0.1
COc1ccc(C(=O)N2CCCC2=O)cc1,-5.6,1.0,1.5,-4.0,3.0*
CN1C(=O)C(=Cc2ccc(SC3CCCCC3)o2)C(=O)N(C)C1=O,7.0,61.1,11.7,2.1,3.0*
COc1ccc(C=C2C(=O)N(C)C(=O)N(C)C2=O)cc1CSc1ccccn1,11.7,?,-2.9,66.7*,0.4
Cc1ccc(N2C(=O)NC(=O)/C(=C\c3cnc(-c4ccccc4)nc3)C2=O)cc1,-1.7,57.5*,2.6,-6.4,0.8
C=C1C(C)C2C(Cc3ccccc3)NC(=O)C23OC(=O)/C=C/C(O)CCCC(C)C/C=C/C3C1O (stereo unspecified),-1.7,.,.,.,.
CN1C(CC(O)c2ccccc2)CCCC1CC(O)c1ccccc1 (stereo unspecified),-6.6,.,.,.,.
Nc1c2c(nc3ccccc13)CCN(Cc1ccccc1)C2,87.5,?,.,?,.
CCOC(=O)c1c(NC(=O)c2c(N)n(CCCOC)c3nc4ccccc4nc23)sc2c1CCCC2,4.0,?,6.8,71.0*,-0.7
CCN1C(=O)c2ccccc2Sc2ccc(C(=O)N3CCC4(CC3)OCCO4)cc21,-0.1,-6.2,2.1,-4.0,-0.7
CC1=Nc2ccccc2/C1=C/c1c(O)n(C)c(=O)[nH]c1=O,-46.5,-4.7,.,-17.9,.
CSc1ncc(/C=C2/C(=O)NC(=O)N(c3ccc(C)cc3)C2=O)cn1,29.6,-9.4,-0.8,0.9,0.5
CC12CCC3C(CC=C4CC(O)CCC43C)C1C/C(=C\c1cccc(F)c1)C2=O (stereo unspecified),18.8,5.2,0.3,-0.3,1.0
CCC(=NCCCN1CCOCC1)c1c(O)n(Cc2ccccc2)c(=O)[nH]c1=O,2.0,-2.5,4.6,5.0,0.3
Cn1cccc1/C=C1\C(=O)NC(=O)N(Cc2ccccc2)C1=O,-16.5,?,-6.0,44.8*,1.1
CC(=O)c1c(O)n(-c2cccc(Cl)c2)c(=O)[nH]c1=O (tested in a mixture with another compound),-56.9,112.2*,-3.0,60.4*,0.6
O=C1NC(=O)N(Cc2ccccc2)C(=O)/C1=C\c1ccco1,-56.9,?,1.6,5.8,0.2
OC1/C(=C/c2ccc(Cl)cc2Cl)N2CCC1CC2 (stereo unspecified),3.2,1.9,0.8,7.7,0.4
BrCCc1ccccc1,-11.7,.,.,.,.
O=C(Cn1ncc2c3ccccc3n(Cc3cccc(Cl)c3)c2c1=O)N1CCC2(CC1)OCCO2,-22.1,73.0*,0.6,45.2*,-0.8
O=C(NCC1=C(c2cccc3ccccc23)C[C@@H]2CC[C@H]1N2Cc1ccco1)c1cccs1,-3.2,.,.,.,.
O=Cc1cn(CCCOc2ccccc2)c2ccccc12,-13.8,?,5.4,58.0*,0.1
COc1ccc(CN2C(=O)NC(=O)/C(=C/c3cc(OC)c(OC)c(OC)c3)C2=O)cc1,19.0,?,-2.2,44.3*,-0.2
C=CCN1C(=O)NC(=O)/C(=C/c2cc3c4c(c2)CCCN4CCC3)C1=O,-128.6,76.6*,12.3,-3.6,1.2
Cn1ccnc1P(=S)(c1nccn1C)N1CCOCC1,37.2*,-11.4,5.7,-6.2,1.8
Cn1cccc1/C=C1/C(=O)NC(=O)N(Cc2ccccc2)C1=O,-9.7,?,4.5,-9.1,0.0
O=[As](O)(O)c1ccc(N=Nc2ccc(O)cc2)cc1,8.6,-0.7,0.8,7.2,1.7
Cc1ccc(N=Cc2c(O)n(-c3ccc(C)cc3)c(=O)[nH]c2=O)cc1,2.4,.,.,.,.
COc1cc(C(=O)N2Cc3ccccc3-n3nncc3C2)cc(OC)c1OC,-7.6,.,.,.,.

# Screens (PubChem BioAssay)
